Experiment [1] can be described thus: IUF_NPC1_cytotoxicity_72hr: Cytotoxicity Assessment at 72 hours in the Leibniz Research Institute for Environmental Medicine (IUF) Neural Progenitor Cell Proliferation Assay (NPC1) (AID 2284332).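 Further: rising LDH signal means more cytotoxicity.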 In short, it runs like this: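 Readout is fluorescence from LDH-dependent resazurin conversion, sampled from culture medium after compound contact lasting 72 h. Each well holds one 0.25-0.35 mm human progenitor sphere kept at 37C, 5% CO2 with EGF and FGF.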

Experiment [2] in a line: CCTE_Mundy_HCI_iCellGluta_NOG_NeuronCount: CCTE's Neurite Outgrowth Assay in iCellGluta cells for Neuron Count, Mundy Lab (AID 2284340).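 Further: cells fixed about 48 h after compound addition.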 In short, it runs like this: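 Neuron count read by automated high-content imaging of Hoechst 33342 and betaIII-tubulin/Alexa Fluor-488 labelling in human iPSC glutamatergic neurons. Activity fitted relative to DMSO.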
A short description of experiment [3]: VALA_TUBIPS_Antagonist_CellCount: Viability Assessment in the VALA Sciences human iPS-derived Endothelial Tubule Formation (TUBIPS) Antagonism Assay (AID 2284335).
Experiment [4] is described as follows: VALA_MIGHUV1_ScratchOnly_WoundArea: VALA Sciences human Umbilical Vein Endothelial Cell Migration (MIGHUV) Assay, Area of Scratch Wound Inhibited Recovery (AID 2284336). The method in brief:
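Wound area remaining after 24 h recovery imaged by Hoechst nuclear fluorescence in scratched HUVEC cultures, chemicals added within 30 min of scratching across a 6-point series. Gain of signal fitted against 0.1% DMSO; cytochalasin D positive control.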

Experiment [5] in a line: VALA_TUBHUV_Agonist_TubuleLength: VALA Sciences human Umbilical Vein Endothelial Tubule Formation (TUBHUV) Agonism Assay (AID 2284337). The method in brief: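 Tubule length quantified by CD31 immunofluorescence imaging after fixation. HUVEC-HDF co-cultures (1:3) pre-grown 3 days with 10 ng/ml VEGF, then dosed 3 days in VEGF medium; 0.1 % DMSO vehicle baseline.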
The nature of experiment [6]: VALA_TUBIPS_Agonist_CellCount: Viability Assessment in the VALA Sciences human iPS-derived Endothelial Tubule Formation (TUBIPS) Agonism Assay (AID 2284338).
Experiment [7] can be described thus: CCTE_Deisenroth_H295R-HTRF_384WELL_ESTRADIOL: CCTE's H295R-HTRF Assay Evaluation of Estradiol Concentration, Deisenroth Lab (AID 2284361; active means hit-call score of the fitted dose curve at least 0.9, where 1 is the maximum; inactive means score below 0.9). To be noted: actives raise or lower the signal. The method in brief: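 Estradiol secreted into medium by H295R adrenocortical cells, quantified by HTRF after 48 h dosing over a nine-point 0.001 - 100 uM final range; gain or loss versus DMSO. Parallel ATP-luminescence viability readout; n=5 experiments.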
For orientation: TR-FRET usually uses a lanthanide donor and a delayed reading to cut background.

Experiment [8] is described as follows: CCTE_Deisenroth_H295R-HTRF_384WELL_TESTOSTERONE: CCTE's H295R-HTRF Assay Evaluation of Testosterone Concentration, Deisenroth Lab (AID 2284373; active means hit-call score of the fitted dose curve at least 0.9, where 1 is the maximum; inactive means score below 0.9). The note with it: actives raise or lower the signal. In short, it runs like this:
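H295R cells were acclimated 24 h, then exposed 48 h to nine concentrations (0.001–100 uM final) in technical triplicate, n=5. Testosterone in conditioned medium was measured by HTRF (em 620/665 nm). Fitting was bidirectional versus DMSO; CellTiter-Glo viability ran on the same plates.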

Experiment [9] can be described thus: CCTE_Deisenroth_H295R-HTRF_384WELL_CTOX: Cytotoxicity Assessment in CCTE's H295R-HTRF Assay, Deisenroth Lab (AID 2284380). The method in brief: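 Luminescent ATP viability readout (CellTiter-Glo 2.0), multiplexed on plates used for hormone sampling, after 48 h chemical exposure. Human H295R cells; final concentrations 0.001–100 uM in nine steps, technical triplicates, five experiments; DMSO baseline.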

Experiment [10] concerns SERPINA7 (gene 6906). The experiment can be described thus: CCTE_GLTED_hTBG: CCTE's human Thyroxine-binding Globulin (TBG) Inhibition Assay, Great Lakes Toxicology and Ecology Division (GLTED) Lab (AID 2284343).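 Further: active chemicals lower fluorescence versus DMSO baseline by displacing probe.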 In short, it runs like this: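 Steps: combine TBG with chemical; incubate 2 hours so that disruptors release ANSA; record fluorescence (380 ex, 475 em). Loss of signal was fitted against DMSO controls.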

The test system of experiment [11] is TTR (gene 7276). The experiment can be described thus: CCTE_GLTED_hTTR_0.125uM: CCTE's human Transthyretin (hTTR) Inhibition Assay, with 0.125uM TTR, Great Lakes Toxicology and Ecology Division (GLTED) Lab (AID 2284431; active means hit-call score of the fitted dose curve at least 0.9, where 1 is the maximum; inactive means score below 0.9;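 further: hits lower the fluorescence signal relative to DMSO baseline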). The method in brief:
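TTR at 0.125uM incubated 2 h with test chemical; displacement of bound ANSA read by fluorescence (ex 380, em 475). Activity is signal loss versus DMSO baseline.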

Experiment [12] in a line: TAMU_PeakParms_SingleDonor1434_Asystole: Texas A&M University (TAMU) 1.5-hr Human Induced Pluripotent Stem Cell (iPSC)-derived Cardiomyocytes Calcium (Ca+2) Flux Assay for Cardiotoxicity: Asystole (quiescence of beating) (AID 2284328). In short, it runs like this: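 Average Ca2+-flux peak frequency (beats/s) was recorded in single-donor iPSC-derived cardiomyocytes after 90 min exposure (0.2–100 uM final, 0.5% DMSO). Asystole POD set as EC95 against DMSO, no preprocessing.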

The term AC50 denotes the midpoint of the concentration-response curve, whichever way the signal moves.

Structures are written as SMILES. “And” between values parts separate entries of the source, which are not always exact repeats. Identical values can stand only once. Records with an inconclusive call do not appear. The source made the active and inactive calls. How the source made its calls, unless noted: active means hit-call score of the fitted dose curve at least 0.9, where 1 is the maximum; inconclusive means response in the unintended direction; inactive means score below 0.9.

On to `COP(=O)(OC)OC(Br)C(Cl)(Cl)Br` (configuration not stated), for which, in experiment [1], the compound was called inactive. Also, the AC50 in [2] was 21.7 µM (active).
In the case of `CC(C)N(C(=O)SCC(Cl)=C(Cl)Cl)C(C)C`, the concentration at half-maximal activity (AC50) in experiment [2] was 22.4 µM (active).
On to `CN(C)[C@@H]1C(=O)C(C(N)=O)=C(O)[C@@]2(O)C(=O)C3=C(O)c4c(O)cccc4[C@@](C)(O)[C@H]3[C@H](O)[C@@H]12`, for which the compound was called inactive in experiment [1] and in experiment [3]. For the same compound, the AC50 in [4] was 90.1 µM (active); in experiment [5], 7.49 µM (active); in [6], 9.92 µM (active); in experiment [2], 13.4 µM (active).
As to `COP(=O)(OC)C(O)C(Cl)(Cl)Cl` (configuration not stated), the compound was called inactive in [1].
As for `CC(C1CC1)C(O)(Cn1cncn1)c1ccc(Cl)cc1` (configuration not stated), the call in experiment [7], in [8] and in experiment [9] was inactive.
Take `CSC1=N[C@@](C)(c2ccccc2)C(=O)N1Nc1ccccc1`: the compound was called inactive in [1] and in experiment [2].
For the compound `O=C(O)c1cc(Oc2ccc(C(F)(F)F)cc2Cl)ccc1[N+](=O)[O-]`, the AC50 in experiment [10] is 4.45 µM (active).
Turning to `C[Si](Cn1cncn1)(c1ccc(F)cc1)c1ccc(F)cc1`, the figures for the concentration at half-maximal activity (AC50) in experiment [10] and in experiment [7] were 4.09 µM (active) and 0.968 µM (active), respectively. Further, the compound was classed as inactive in experiment [8] and in experiment [9].
`CCOP(=S)(OCC)OC(Cl)C(Cl)(Cl)Cl` (configuration not stated): the call in experiment [1] and in [2] was inactive. In experiment [11], the AC50 was 33.2 µM (active).
`CON=C(C(=O)OC)c1ccccc1CON=C(C)c1cccc(C(F)(F)F)c1`: the compound was classed as inactive in experiment [1]. The AC50 in [2] was 50 µM (active).
With `CCCSP(=O)(OCC)Oc1ccc(Br)cc1Cl` (configuration not stated), the AC50 in [10] is 14.1 µM (active); in [11] it was 3.6 µM (active).
`CC(=NC#N)N(C)Cc1ccc(Cl)nc1`: the compound was classed as inactive in experiment [1] and in experiment [2].
For the compound `CCC(CC)Nc1c([N+](=O)[O-])cc(C)c(C)c1[N+](=O)[O-]`, the AC50 is 1.64 µM (active) in [10] and 0.448 µM (active) in experiment [11].
Take `CCCOCC(=Nc1ccc(Cl)cc1C(F)(F)F)n1ccnc1`: the values for the concentration at half-maximal activity (AC50) in experiment [7], in [8] and in experiment [11] were 0.27 µM (active), 0.414 µM (active) and 3.56 µM (active), respectively. In addition, the compound was classed as inactive in experiment [9].
As for `Cc1ccn2nc(S(=O)(=O)Nc3c(F)cccc3F)nc2n1`, in experiment [10], the outcome was inactive.
On to `CCOP(=S)(OCC)Oc1ccc([N+](=O)[O-])cc1`, for which the outcome in experiment [12] and in experiment [2] was inactive. In experiment [10], the AC50 was 11.6 µM (active).
For `CCOC(=O)CC(SP(=O)(OC)OC)C(=O)OCC` (configuration not stated), the compound was called inactive in [1].
Regarding `CCCSP(=O)(OCC)SCCC`, the compound was called inactive in [1] and in experiment [2].
As for `S=C1NCCN1`, the compound was classed as inactive in [1], in experiment [4], in experiment [5], in experiment [6] and in experiment [2].
Take `CCOP(=O)(OCC)Oc1cc(C)nc(C(C)C)n1`: the outcome in experiment [1] and in experiment [2] was inactive.
`C=C(C)[C@H]1Cc2c(ccc3c2O[C@@H]2COc4cc(OC)c(OC)cc4[C@@H]2C3=O)O1`: the concentration at half-maximal activity (AC50) was 0.01 µM (active) in [12] and 0.0672 µM (active) in experiment [2]. Besides, in experiment [1], the compound was classed as inactive.
On to `CC1=NNC(=O)N(/N=C/c2cccnc2)C1`, for which the result in experiment [1], in experiment [3], in [4], in experiment [5], in experiment [6] and in experiment [2] was inactive.
For the compound `CCOP(=O)(NC(C)C)Oc1ccc(SC)c(C)c1` (configuration not stated), the call in experiment [1] was inactive. Also, the AC50 in experiment [2] is 51 µM (active); in [10] it was 14.6 µM (active).
Consider `COc1cccc(C(=O)NN(C(=O)c2cc(C)cc(C)c2)C(C)(C)C)c1C`, for which, in experiment [11], the AC50 was 20.6 µM (active).
Take `FC(F)C(F)(F)OCC(Cn1cncn1)c1ccc(Cl)cc1Cl` (configuration not stated): the concentration at half-maximal activity (AC50) in [10] is 10.1 µM (active).
Take `CCCCN(CC)c1c([N+](=O)[O-])cc(C(F)(F)F)cc1[N+](=O)[O-]`: the half-maximal activity concentration (AC50) in experiment [10] is 2.78 µM (active).
On to `Nc1c(Cl)cc([N+](=O)[O-])cc1Cl`, for which, in experiment [11], the AC50 is 0.176 µM (active).
In the case of `CN1COCN(Cc2cnc(Cl)s2)C1=N[N+](=O)[O-]`, the result in [1] was inactive.
As for `CCOP(=S)(Oc1cnc(C(C)(C)C)nc1)OC(C)C` (configuration not stated), the compound was called inactive in [1]. The values for the AC50 in experiment [2] and in experiment [10] were 16 µM (active) and 16.7 µM (active), respectively.
On to `CCOP(=S)(OCC)Oc1cc(C)nc(C(C)C)n1`, for which the result in [1] was inactive.
For the compound `C[N+]1(C)CCCCC1`, the compound was classed as inactive in [1] and in experiment [2].
Take `CC1(C(=O)Nc2ccc(O)c(Cl)c2Cl)CCCCC1`: the AC50 in [11] was 7.98 µM (active).
In the case of `Cc1cc(C2CC2)nc(Nc2ccccc2)n1`, the AC50 in experiment [11] is 14.8 µM (active).
In the case of `CCCCSP(=O)(SCCCC)SCCCC`, the concentration at half-maximal activity (AC50) is 82.5 µM (active) in experiment [1] and 49.9 µM (active) in [2].
Turning to `COP(=O)(NC(C)=O)SC` (configuration not stated), the call in [1] and in experiment [2] was inactive.
As for `CCCCOC(=O)c1ccccc1C(=O)O`, the AC50 in experiment [7] is 54.9 µM (active). Besides, the compound was classed as inactive in experiment [8] and in [9].
As for `O=[N+]([O-])c1cc(C(F)(F)F)c(Cl)c([N+](=O)[O-])c1Nc1ncc(C(F)(F)F)cc1Cl`, the AC50 in experiment [1] was 21.9 µM (active); in experiment [2], 3.14 µM (active); in [10] it was 0.388 µM (active); in experiment [11], 0.0665 µM (active). Also, the outcome in [4] and in experiment [6] was inactive.
Consider `CCOP(=S)(OCC)SCCSCC`, for which the outcome in experiment [1] and in experiment [2] was inactive. Also, in [10], the AC50 is 13.9 µM (active).
On to `CC[C@H](C)[C@H]1O[C@]2(C=C[C@@H]1C)C[C@@H]1C[C@@H](C/C=C(\C)[C@@H](O[C@H]3C[C@H](OC)[C@@H](O[C@H]4C[C@H](OC)[C@@H](NC)[C@H](C)O4)[C@H](C)O3)[C@@H](C)/C=C/C=C3\CO[C@@H]4[C@H](O)C(C)=C[C@@H](C(=O)O1)[C@]34O)O2`, for which the AC50 in experiment [1] is 18.5 µM (active) and 3.79 µM (active); in experiment [2] it was 0.896 µM (active).

The values above are taken from PubChem BioAssay (EPA / NIEHS).
